Screening results deposited in PubChem by National Center for Advancing Translational Sciences (NCATS).
This is a sample that favours compounds with a hit; in the whole collection about 5.7% have one here.
KB-V1 cytotox = kills drug-selected multidrug resistant KB-V1 cells; Potency, µM (doses to about 46.1 µM), actives largely listed as cytotoxic; AID 1347076; KB-V1 MDR cells viability, CellTiter-Glo, 72 h; actives 3.4% (n = 400,000); note: nearly all actives have a fitted effect of over 60% in size
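Drug-selected KB-V1 cells, grown in DMEM lacking phenol red with 10% FBS, receive compound titrations; after three days at 37 degrees C, surviving cell ATP is quantified by CellTiter-Glo luminescence and responses normalized and curve-fitted.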
HT1080NT lethal = kills 2HG-producing HT-1080-NT fibrosarcoma cells; HT-1080-NT fibrosarcoma viability, CellTiter-Glo ATP luminescence, 48 h; Potency, µM (series often up to 46.1 µM), for the others: at the top dose activity, negative = less viability, usual class: cytotoxic; actives 1.6% (n = 360,000); AID 686970;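 note: NT is the 2HG producing partner of a matched IDH1 knockdown line; 0% = DMSO-treated cells and -100% = media-only wells without cells; nearly all actives have a fitted effect of over 55% in size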
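Viability of the 2HG-overproducing fibrosarcoma line after 48 hours of compound exposure at 37 degrees C was determined by luminescence with CellTiter-Glo, and concentration-effect curves were then fitted and categorized.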
HT1080 IDH1KD tx = kills HT-1080 cells with IDH1 knockdown; HT-1080 IDH1 knockdown viability, ATP luminescence, 48 h; Potency, µM (doses to about 46.1 µM), inactives show at the highest dose activity, negative = toxicity, most hits filed as cytotoxic; actives 2% (n = 360,000);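 note: 0% = DMSO wells and -100% = cell-free medium wells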
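Assay cells: HT-1080 with IDH1 knockdown, 750 per well, RPMI/5% FBS. Exposure: 48 h at 37 °C following 2 h pre-incubation. Read: CellTiter-Glo luminescence; fitted concentration-response, curve class assigned.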
KB-3-1 cytotox = KB-3-1 parental cell cytotoxicity. KB-3-1 viability, CellTiter-Glo ATP luminescence, 72 h. Potency, µM (highest dose often 46.1 µM), actives largely listed as cytotoxic. actives 1.4% (n = 400,000). AID 1347075; note: nearly all actives have a fitted effect of over 60% in size
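Parental KB-3-1 adenocarcinoma cells in phenol-red-free DMEM with 10% FBS were pin-treated with compounds at several concentrations, incubated 72 h at 37 °C, and viability read by CellTiter-Glo luminescence; concentration-effect curves were fitted after normalization.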
Starred values were filed as active, the others as inactive; i = inactive; ? = inconclusive; nt = not tested or not shown. Calls come from the whole dose curve; as a rule, active = well fitted curve in the direction sought with a large enough effect; inconclusive = small, poorly fitted or top-dose-only effect, or another doubt; inactive = no such curve, though single readings can be large; an effect the other way counts as inactive or inconclusive. Unless noted, % is set by controls: 0 for no effect and ±100 for the full control effect; potency is the fitted concentration of half-maximal effect.

SMILES | KB-V1 cytotox | HT1080NT lethal | HT1080 IDH1KD tx | KB-3-1 cytotox
CCn1cc(S(=O)(=O)NCCc2ccccc2OC)cn1 | i | -0.7% | -2.8% | i
O=C(C[n+]1ccnc2ccccc21)c1ccc(Br)cc1 | i | nt | nt | i
Cc1ccc2c(CNCc3cccs3)c(C(=O)O)n(Cc3ccc(F)cc3)c2c1 | i | nt | nt | 11.6µM*
COc1ccc(NC(=S)NCCSc2ccc(C)cc2)c(OC)c1 | i | -11.1% | ? | i
OC[C@H]1O[C@@H](n2cnc3c(NC4CCCC4)ncnc32)[C@H](O)[C@@H]1O | i | ? | -13.6% | i
CCOc1ccc(CCNC(=O)c2sc3nc4n(c(=O)c3c2C)CCCC4)cc1 | ? | nt | nt | i
O=C(Nc1nnc(-c2ccccc2Cl)o1)c1ccc(S(=O)(=O)N2CCCCCC2)cc1 | 8.2µM* | 4.11µM* | 8.2µM* | ?
Cc1cccc(COC[C@H](Cc2ccccc2)N2CCN(C(=O)c3cccc(Cl)c3)CCC2=O)c1 | 18.4µM* | -29.6% | ? | ?
COc1ccc2[nH]c(C)c(C(=O)CNc3nccs3)c2c1 | i | nt | nt | i
COc1ccc(-n2c(=O)c3c4c(sc3n(Cc3ccc(C(C)(C)C)cc3)c2=O)CCC4)c(OC)c1 | i | nt | nt | i
CC(C)n1cnc2c(NCc3ccccc3)cc(N[C@H](C)CO)cc21 | i | 23.1µM* | 23.1µM* | ?
COc1cccc(C2=NOC(C(=O)NCc3ccco3)C2)c1 (configuration not stated) | 20.6µM* | ? | ? | 23.1µM*
Cc1oc(-c2ccc(C(=O)NCc3cccc(F)c3)cc2)nc1COc1ccccc1 | i | nt | nt | i
CCOC(=O)c1[nH]c(C)c(C(=O)N2CCN(c3cccc(Cl)c3)CC2)c1C | 13µM* | -0.1% | ? | i
COc1cccc2c1C(=O)C=C(C)C2=O | ? | 18.4µM* | ? | ?
CC(C)C(C)NC(=O)COc1ccc(Sc2ccc(OCC(=O)NC(C)C(C)C)cc2)cc1 (configuration not stated) | 2.91µM* | -0.5% | 8.8% | ?
CCc1ccc(NCc2cc3ccc(OC)cc3n(CC(=O)Nc3ccccc3OC)c2=O)cc1 | ? | nt | nt | i
Cc1cc(NC(=O)c2c(F)cccc2Cl)n(-c2nc3ccccc3[nH]2)n1 | i | ? | ? | i
COc1ccc(NC(=O)CCN2CCN(S(=O)(=O)c3ccc(F)cc3)CC2)cc1 | i | 0.6% | 14.4% | i
O=P(OC1CCCCC1)(OC1CCCCC1)C(O)c1ccccc1 (configuration not stated) | 9.2µM* | -3.3% | -23.9% | i
COc1ccc(Cn2c(=O)n(-c3ccc(F)c(Cl)c3)c(=O)c3c2c2cc(OC)ccc2n3C)cc1 | i | nt | nt | i
COc1cccc(OCCn2c(-c3ccc(Cl)cc3)nc3ccccc3c2=O)c1 | i | nt | nt | i
OCC1(Cc2cccc(C(F)(F)F)c2)CCN(Cc2cc(F)cc(F)c2)CC1 | ? | 18.4µM* | ? | ?
c1ccc(-c2cn(-c3ccccc3)c3ncnc(N4CCCCC4)c23)cc1 | i | ? | ? | i
C[N+](C)(C)c1ccc(/C=C2\C=Cc3ccccc32)cc1 | i | nt | nt | ?
SMILES | KB-V1 cytotox | HT1080NT lethal | HT1080 IDH1KD tx | KB-3-1 cytotox
Cc1ccc2cc(C#N)c(N3CCCN(C(=S)NCCCN(C)C)CC3)nc2c1 | i | 20.6µM* | 20.6µM* | ?
N#Cc1ccc(CSc2nnc(-c3ccccc3)n2Cc2ccco2)cc1 | 3.66µM* | -9.0% | ? | i
Clc1ccc(SCCOCCN2CCCCC2)cc1 | ? | -25.2% | -25.3% | i
Cc1ccc(NC(=O)CCc2c[nH]c3ccccc23)nc1 | ? | ? | ? | 4.11µM*
O=C(CN(Cc1cccs1)C(=O)CN1C(=O)COc2ccccc21)NCc1ccco1 | 13µM* | 1.3% | -16.8% | i
CC(=O)N1/C(=C/c2ccc(N(C)C)cc2)C(=O)c2ccccc21 | i | 3.26µM* | ? | ?
COc1cccc(S(=O)(=O)Nc2ccc3c(c2)[C@@H]2C[C@@H](CC(=O)NCc4ccc(Cl)cc4)O[C@@H](CO)[C@@H]2O3)c1 | i | 8.2µM* | 6.51µM* | ?
COc1ccc(-c2nnc(SCc3cc(=O)c4cc(C)cc(C)c4[nH]3)n2C)cc1 | ? | nt | nt | 8.2µM*
CCOC(=O)c1cnc2c(OC)cccc2c1N1CCN(c2ccccn2)CC1 | 8.2µM* | -14.4% | -14.2% | i
Cc1ccccc1OCC(=O)Nc1ccc(N2CCN(S(C)(=O)=O)CC2)cc1 | 3.66µM* | 13.9% | 11.3% | i
Cc1cccc(NS(=O)(=O)c2ccc(Cl)c(C(=O)Nc3ccccc3C)c2)c1 | i | nt | nt | i
Brc1ccc(CSc2nnc(-c3cnccn3)n2Cc2ccco2)cc1 | 9.2µM* | 5.5% | -0.3% | ?
O=C(c1ccccc1)c1ccc2nc(-c3ccco3)c(-c3ccco3)nc2c1 | ? | ? | 18.4µM* | i
CCCCNC(=O)CSc1nc2cc(OC)c(OC)cc2c(=O)n1Cc1ccc(OC)cc1 | 2.06µM* | 11.0% | 15.4% | i
COc1ccc(OC)c(CCNC(=O)Cn2ccc3cc(S(=O)(=O)N4CCCCC4)ccc32)c1 | i | nt | nt | ?
CCC12CN3CC(CC)(CN(C1)C3c1cc(Br)ccc1OC)C2=O (configuration not stated) | i | nt | nt | i
COc1ccc(-n2nc(C(=O)NCCc3ccc(OC)c(OC)c3)c3c4ccccc4n(C)c3c2=O)cc1Cl | i | nt | nt | i
Cc1[nH]c2ccccc2c1C(O)CN1CCN(c2cccc(C(F)(F)F)c2)CC1 (configuration not stated) | ? | ? | ? | 14.6µM*
O=C(NNc1ccccc1[N+](=O)[O-])Nc1ccc(Cl)c(Cl)c1 | i | 18.4µM* | 18.4µM* | ?
COc1ccc(C2c3ccc4ccccc4c3Oc3ncn(CCO)c(=N)c32)cc1 (configuration not stated) | i | ? | 11.6µM* | i
CCOc1ccc(S(=O)(=O)Nc2cc(SCC(=O)O)c(O)c3ccccc23)cc1 | ? | 23.1µM* | 23.1µM* | ?
CN(C)c1cc[n+](CC(=O)Nc2cccc([N+](=O)[O-])c2)cc1 | i | -6.1% | -19.4% | ?
CCn1c(C(=O)NCCCN2CCc3ccccc3C2)cc2sccc21 | 9.2µM* | 20µM* | ? | i
Cc1cc(C)cc(NC(=O)Nc2ccc(-n3ccc(C(F)(F)F)n3)cc2)c1 | i | 20.6µM* | 23.1µM* | i
CCN1c2ccccc2-c2nc(SCC(=O)Nc3cc(F)ccc3F)ncc2S1(=O)=O | i | nt | nt | ?
O=C(COC(=O)c1ccccc1Cc1ccccc1)Nc1ccc(SC(F)F)cc1 | ? | 5.9% | 1.5% | i
